From PubChem
Most compounds without a hit are left out; they make up all but 3.4% or so of the library.
p53ts 39C kill = p53ts cell cytotoxicity, nonpermissive temperature; H1299-p53A138V viability at 39C, ATP luminescence, 24 h; Potency, µM (doses to about 46.1 µM), hits mostly cytotoxic; 1.5% of 130,000 active; AID 902; further: nearly all actives have a fitted effect of over 55% in size
Tau fil binding = binders of human tau filaments. Potency, µM (titrated, usually from 57.1 µM). recombinant tau filaments, thioflavin S fluorescence, 15 h; filaments grown with octadecylsulfate alongside compound. 2% of 71,000 active;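 further: actives lower thioflavin S fluorescence by blocking filaments or displacing dye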
Target sequence (P10636 whole entry, looked up): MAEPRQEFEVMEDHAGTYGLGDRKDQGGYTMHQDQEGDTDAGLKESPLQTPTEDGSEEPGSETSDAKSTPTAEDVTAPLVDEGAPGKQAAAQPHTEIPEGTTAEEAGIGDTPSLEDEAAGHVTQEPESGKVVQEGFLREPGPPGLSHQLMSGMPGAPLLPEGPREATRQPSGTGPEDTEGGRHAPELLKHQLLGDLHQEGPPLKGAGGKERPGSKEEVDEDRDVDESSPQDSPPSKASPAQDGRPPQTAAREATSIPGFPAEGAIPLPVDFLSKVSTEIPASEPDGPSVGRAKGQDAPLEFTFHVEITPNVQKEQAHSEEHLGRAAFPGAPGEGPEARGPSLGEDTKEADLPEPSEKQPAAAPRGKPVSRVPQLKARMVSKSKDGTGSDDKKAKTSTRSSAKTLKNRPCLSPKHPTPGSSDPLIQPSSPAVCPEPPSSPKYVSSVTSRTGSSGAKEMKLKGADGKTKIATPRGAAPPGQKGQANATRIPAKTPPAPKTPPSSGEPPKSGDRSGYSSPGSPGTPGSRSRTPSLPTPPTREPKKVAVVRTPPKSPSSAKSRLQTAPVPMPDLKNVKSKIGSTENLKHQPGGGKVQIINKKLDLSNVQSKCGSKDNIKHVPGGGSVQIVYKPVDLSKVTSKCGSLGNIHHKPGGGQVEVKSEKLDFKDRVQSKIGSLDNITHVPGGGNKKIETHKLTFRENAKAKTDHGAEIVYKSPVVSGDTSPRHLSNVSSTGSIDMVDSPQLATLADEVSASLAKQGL
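His-tagged recombinant human tau (exons 2, 3 and 10 included), 1 uM, was induced to fibrillize by 30 uM sodium octadecylsulfate with compound present. After 15 h at 37 C, thioflavine S fluorescence (ex 450, em 510 nm) was read.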
Imprint erasure = inducers of genomic imprint erasure in mouse ES cells | mouse ES Peg3-LacZ reporter, beta-gal luminescence, 40 h | Potency, µM (top dose mostly 60.7 µM), usual class: activators | 0.02% of 110,000 active | AID 1948
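Gelatin-coated wells received 300 freshly trypsinized female ES cells with a Peg3LacZ-Neo reporter on the maternal allele, then incubated 40 hours at 37C. BetaGlo was added for 5 minutes at room temperature before a single luminescence read.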
p53ts 32C tox = p53ts cell cytotoxicity, permissive temperature. H1299-p53A138V at 32C, ATP luminescence viability, 24 h. Potency, µM (titrated, usually from 46.1 µM), most hits filed as cytotoxic. 0.93% of 130,000 active. AID 924; further: nearly all actives have a fitted effect of over 55% in size
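H1299-p53 A138V cells (temperature-sensitive p53) exposed 24 h to up to 46 uM compound at 32C, where p53 is wild-type in conformation. Viability read as ATP luminescence and normalised to DMSO and 100 uM tamoxifen. AC50 fitted with the Hill equation.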
FLuc inh = blocks Photinus pyralis firefly luciferase activity; P08659; 2.2% of 72,000 active; purified firefly luciferase, luminescence, 8 min; AID 411; Potency, µM (doses to about 57.1 µM), actives largely listed as inhibitors; further: nearly all actives have a fitted effect of over 40% in size
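Titration-based qHTS; buffer 50 mM imidazole pH 7.2, 50 mM KCl, 7 mM MgCl2, 10 uM ATP, 0.01% Tween 20, 0.05% BSA; luciferase/luciferin detector mix added after compound; 8 min, ambient; luminescence.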
Of the large screens only hits and unclear results are named; the others gave an inactive call; ! = not active in a repeat. The call rests on the fitted dose curve; in most records, active means well fitted curve in the direction sought with a large enough effect; inconclusive means small, poorly fitted or top-dose-only effect, or another doubt; inactive means no such curve, though single readings can be large; an effect the other way counts as inactive or inconclusive.

CC(CN(C)C)NC(=O)c1ccc(-n2c(=O)c(=O)[nH]c3ccccc32)cc1 (configuration not stated)	none (no result: Tau fil binding, Imprint erasure, FLuc inh)
Cc1ccc(Nc2cccccc2=O)cc1	FLuc inh 25µM
CCN(c1ccc(Cl)cc1)S(=O)(=O)c1nnc(NC(=O)C(C)C)s1	none (no result: Tau fil binding, FLuc inh)
CCc1cccc(NC(=O)c2cc3c(s2)-c2ccccc2OC3)c1	p53ts 39C kill inconclusive (no result: Tau fil binding, FLuc inh)
Cc1cccc(C2=N[C@@H](Cc3ccccc3)CO2)c1	none (no result: p53ts 39C kill, Tau fil binding, p53ts 32C tox, FLuc inh)
COCCOC(=O)C(C#N)c1nc2ccccc2nc1N1CCCC1 (configuration not stated)	Tau fil binding 16µM
CC(=O)N1CCc2c(sc3c2c(=O)n(-c2ccc(F)cc2)c(=O)n3Cc2cc(C)ccc2C)C1	none (no result: Tau fil binding, FLuc inh)
CCn1c(C(=O)N2CCC(C(=O)NCCc3ccc(C)cc3)CC2)cc2sccc21	none (no result: Tau fil binding, FLuc inh)
COc1ccc2c(c1OC)C(=O)N(c1cccc(C(F)(F)F)c1)C2	p53ts 39C kill inconclusive, p53ts 32C tox inconclusive, FLuc inh 13µM
CC(=O)Nc1ccc(-c2nnc3n(CC(C)C)c(=O)c4ccccc4n23)cc1	p53ts 39C kill inconclusive (no result: Tau fil binding, FLuc inh)
CC1(C)CC(=O)c2sc(NC(=O)CN3CCCCC3)nc2C1	none
CCN1c2ccccc2-c2nc(SCC(=O)Nc3cc(C)c(Cl)cc3OC)ncc2S1(=O)=O	none (no result: Tau fil binding, FLuc inh)
CCN(CCN(C)C)C(=O)C1CCN(S(=O)(=O)c2c(C)noc2/C=C/c2ccccc2F)CC1	p53ts 39C kill 13µM (no result: Tau fil binding, FLuc inh)
CC(=O)c1ccc(Nc2nc3c(S(=O)(=O)c4ccccc4)nnn3c3ccc(Cl)cc23)cc1	none (no result: Tau fil binding, FLuc inh)
CCc1ccc2c(c1)c(=O)c(C(=O)c1ccccc1)cn2CC(=O)Nc1ccc(C)c(Cl)c1	p53ts 39C kill 15.8µM (no result: Tau fil binding, FLuc inh)
CCCCn1c2nc3ccccc3nc2c2c(=O)n(CCC(C)C)cnc21	none
CC1CCCN(C(=O)CSc2c3c(nc4cc(Cl)ccc24)CCCC3)C1 (configuration not stated)	p53ts 39C kill inconclusive, p53ts 32C tox 25µM (no result: Tau fil binding, FLuc inh)
Cc1ccc(-c2nc(CS(=O)CC(=O)N3CCN(c4cccc(Cl)c4)CC3)c(C)o2)cc1 (configuration not stated)	p53ts 39C kill 12.6µM (no result: Tau fil binding, FLuc inh)
COc1ccc2nc(C(C)O)[nH]c2c1 (configuration not stated)	none (no result: Tau fil binding, Imprint erasure, FLuc inh)
C1COC1	none (no result: FLuc inh)
FC(F)(F)C(Cl)Br (configuration not stated)	none (no result: FLuc inh)
O=C1C(SCCO)=C(SCCO)C(=O)c2ccccc21	p53ts 39C kill 0.79µM, Tau fil binding 5µM!, p53ts 32C tox 0.63µM
Cc1cnc(CNc2nc(-c3ccoc3)nc3ccccc23)cn1	none
COc1cccc(Cn2c(=O)c(-c3ccc(Cl)cc3)nc3cnc(N4CCN(C)CC4)nc32)c1	Tau fil binding inconclusive
Cc1ccc(OCC(=O)Nc2ccccc2C(=O)OCc2cc(=O)n3c(C)csc3n2)cc1	none (no result: Tau fil binding, FLuc inh)
COc1ccc(N2CCN(C(=O)CSc3ncccc3-c3nc4ccccc4[nH]3)CC2)cc1	Tau fil binding inconclusive, FLuc inh 13µM
COc1cc(NC(=O)c2cc3ccccn3n2)cc(OC)c1OC	none (no result: Tau fil binding, FLuc inh)
COc1cc(Cl)c(NS(=O)(=O)c2ccc3c(c2)CC(C)N3C(=O)C2CCC2)c(OC)c1 (configuration not stated)	none (no result: p53ts 39C kill, Tau fil binding, Imprint erasure, FLuc inh)
O=C(Cc1ccc(F)cc1)NCCc1csc(-c2ccc(C(F)(F)F)cc2)n1	p53ts 39C kill 20µM (no result: Tau fil binding, FLuc inh)
CC(=O)Nc1ccc(SCC(=O)c2cc(C)n(Cc3cccs3)c2C)cc1	p53ts 39C kill 2.5µM, p53ts 32C tox 2.5µM
COc1ccc2nc(NC(=O)c3cccc(OCc4c(C)noc4C)c3)sc2c1	p53ts 32C tox inconclusive, FLuc inh 12.6µM
COc1ccc(NC(=O)/C=C\c2ccc(Cl)cc2)cc1	p53ts 39C kill inconclusive, p53ts 32C tox inconclusive, FLuc inh 12.6µM (no result: Imprint erasure)
COc1cccc(Cn2c(=O)c(-c3ccc(Cl)cc3)nc3cnc(OC)nc32)c1	Tau fil binding 13µM
Cc1ccc(N2C(=O)c3oc4ccccc4c(=O)c3C2c2cccc(O)c2)nc1 (configuration not stated)	Tau fil binding 25.1µM
COC(=O)c1cc(C)nc2c1c(=O)nc(SCc1ccccc1C)n2C1CC1	none (no result: Tau fil binding, FLuc inh)
Clc1ccc(Sc2oc(/C=N/n3cnnc3)cc2Br)cc1	Tau fil binding 5.01µM
O=C1O/C(=C\Br)CC[C@@H]1c1cccc2ccccc12	p53ts 39C kill 20µM, p53ts 32C tox 20µM (no result: Imprint erasure)
Cc1cc(C)n(-c2nc3ccccc3nc2Nc2ccc(Cl)c(Cl)c2)n1	none (no result: Tau fil binding, FLuc inh)
CCOCC(=O)Nc1nc2ccc(OCC)cc2s1	none
COc1cccc2sc(NC(=O)c3ccc4c(c3)OCCO4)nc12	p53ts 39C kill 5.01µM, p53ts 32C tox inconclusive (no result: Tau fil binding, FLuc inh)
COc1ccc2c(=O)c(-c3nc(C)cs3)coc2c1	FLuc inh 2µM (no result: p53ts 39C kill, Tau fil binding, Imprint erasure, p53ts 32C tox)
N#CC1=C(N)n2c(s/c(=C\c3ccco3)c2=O)=C(C#N)C1c1ccco1 (configuration not stated)	none
CCN(CCNC(=O)C1CCN(Cc2nc(-c3cccc(Cl)c3)oc2C)CC1)c1ccccc1	p53ts 39C kill 16µM, p53ts 32C tox 13µM
CCN(CC)CCOC(=O)c1ccc(NC(=O)c2cc3c(s2)-c2ccccc2OC3)cc1	p53ts 39C kill 15.8µM, p53ts 32C tox inconclusive (no result: Tau fil binding, FLuc inh)
C[C@@H]1CC2(OC3C[C@@]4(C)C5=CC[C@H]6C(C)(C)C(O[C@@H]7OC[C@@H](O)[C@H](O)[C@H]7O)CC[C@@]67C[C@@]57CC[C@]4(C)C31)OC(O)C1(C)OC21 (some centres not stated)	none (no result: FLuc inh)
CNc1nn(-c2cccc(Cl)c2)nc1N	Tau fil binding 15.8µM
COCCn1c(=N)c(C(=O)NCCc2ccc(OC)cc2)cc2c(=O)n3cccc(C)c3nc21	Tau fil binding 2µM
COCCNC(=O)[C@H](C)/C=C(\c1cccnc1)C(NC(=O)OCc1ccccc1)c1ccc(C(=O)OC)cc1 (some centres not stated)	none (no result: FLuc inh)
Cc1cc(C)n(-c2nc3ccccc3nc2Nc2ccc3[nH]c(=O)[nH]c3c2)n1	Tau fil binding 1.3µM
COc1ccc(-c2coc3cc(O)cc(O)c3c2=O)cc1	p53ts 39C kill inconclusive, Tau fil binding inconclusive, p53ts 32C tox inconclusive
CC(C)Oc1cc(O)c2c(=O)c(-c3ccc(O)cc3)coc2c1	p53ts 39C kill inconclusive, p53ts 32C tox inconclusive, FLuc inh 12.6µM
COc1cccc(CN2c3ccccc3-c3nc(SCC(=O)Nc4ccccc4Cl)ncc3S2(=O)=O)c1	none (no result: Tau fil binding, FLuc inh)
COc1ccc(/C=C/C(=O)Nc2cccc(F)c2)cc1	p53ts 39C kill 7.94µM, p53ts 32C tox 10µM (no result: Tau fil binding, FLuc inh)
Cc1cc2nn(-c3ccccc3)nc2cc1NC(=O)c1cccs1	p53ts 39C kill inconclusive, p53ts 32C tox inconclusive, FLuc inh 16µM
CCN1CCN(c2ccc(NC(=O)Cc3ccccc3)cc2)CC1	none
O=C(Nc1sc2c(c1C(=O)O)CCC2)c1cccs1	none
CN(C)c1ccc(C(=S)N2CCN(c3ccccc3)CC2)cc1	none
